# According to PubChem BioAssay AID588852 (The Scripps Research Institute Molecular Screening Center, 2011):
# Hit rate of the full screen: of about 360,000 compounds, about 4,600 (1.3%) were called active. The entries come from a sample that favours actives as a whole. Unmarked numbers belong to inactive results.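 The calls were made as follows: active = percent inhibition above its own plate's cutoff, namely the mean of that plate's compound wells plus 3 SD; inactive = the rest.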
# Biological target: Muscarinic acetylcholine receptor M1 (Homo sapiens) (UniProt P11229)
# Sequence (P11229 whole entry, looked up): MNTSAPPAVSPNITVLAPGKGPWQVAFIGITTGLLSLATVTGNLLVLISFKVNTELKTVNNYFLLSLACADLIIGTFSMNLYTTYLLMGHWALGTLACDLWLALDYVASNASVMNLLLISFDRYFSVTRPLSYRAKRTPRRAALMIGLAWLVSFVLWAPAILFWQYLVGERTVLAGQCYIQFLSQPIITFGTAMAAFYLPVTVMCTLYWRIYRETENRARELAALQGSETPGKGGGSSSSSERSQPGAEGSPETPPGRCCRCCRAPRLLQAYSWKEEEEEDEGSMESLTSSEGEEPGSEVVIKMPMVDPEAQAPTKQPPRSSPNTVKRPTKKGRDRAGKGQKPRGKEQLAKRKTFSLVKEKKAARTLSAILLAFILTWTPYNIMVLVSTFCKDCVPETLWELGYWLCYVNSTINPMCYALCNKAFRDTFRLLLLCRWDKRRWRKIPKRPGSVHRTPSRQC
# Assay: human M1 muscarinic receptor antagonists, primary screen, CHO-K1 cells, Fluo-8 calcium fluorescence, 1536-well (AID 588852);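 also: peak over basal fluorescence ratio during 140 s after agonist addition; 0% = ACh EC80 plus DMSO and 100% = DMSO alone without agonist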
# Details: CHO-K1 hM1, Fluo-8 calcium fluorescence, ACh EC80 antagonist; at 3 µM; active compounds read high
row,Compound,inhibition
1,Cc1cc2cc(CNC(=O)c3ccc(S(=O)(=O)N4CCOCC4)cc3)ccc2[nH]1,59.4% (active)
2,CN(C)C(=O)N1CCNCC1,-11.2%
3,CCCCC[C@@H]1C=C(C(=O)OCC)[C@H](c2ccccc2)N1S(=O)(=O)c1ccc(C)cc1,7.33%
4,CN1C(=O)c2ccc(NC(=O)c3c(F)c(F)c(F)c(F)c3F)cc2C1=O,-10%
5,O=C(/C=C/[C@H]1O[C@@H](n2ccc(=O)[nH]c2=O)[C@H](O)[C@@H]1O)NCc1ccccn1,-44.8%
6,c1ccc2c(c1)OCC(CNc1ncnc3nc[nH]c13)O2 (stereo unspecified),101% (active)
7,Cc1cccc(CSc2nc3c(c(=O)n2C)SCC3)c1,55.3% (active)
8,CN(CC(=O)NCCc1ccccc1)S(=O)(=O)c1cnc[nH]1,-5.57%
9,O=C(OCc1nnc(-c2ccccc2)o1)c1cc(=O)[nH]c2ccccc12,-2.41%
10,CCCCc1nc(NCc2ccccc2)c(C#N)c2c1CCCC2,-5.37%
11,CCOC(=O)c1cc2cc(C)ccc2[nH]1,6.42%
12,O=C(Nc1ccc(S(=O)(=O)N2CCCCC2)cc1)C1CCN(C(=O)c2ccc(F)cc2)CC1,9.2%
13,CC1=C2C(=O)OC(c3ccoc3)C2(C)CCC1 (stereo unspecified),-3.46%
14,CN(Cc1ccccc1F)C(=O)C(Cc1ccccc1)NC(=O)c1ccccc1 (stereo unspecified),33.5% (active)
15,C=C(C)C1CC=C(C)/C(=N/NC(=O)CCCNc2cccc(C)c2)C1 (stereo unspecified),10%
16,Cc1cccc(CN2CCN(C3CN(Cc4cn(Cc5ccccc5F)nn4)S(=O)(=O)C3)CC2)c1 (stereo unspecified),-4.3%
17,Cc1onc(-c2ccccc2Cl)c1C(=O)OCc1nnc(-c2ccccc2)o1,1.39%
18,CCNS(=O)(=O)c1ccc(CCC(=O)N2CCN(c3cc(Cl)ccc3C)CC2)cc1,13.9%
19,C[C@H]1CN([C@@H](C)CO)C(=O)CCCn2nncc2CO[C@@H]1CN(C)Cc1ccc(Oc2ccccc2)cc1,35.8% (active)
20,CN(Cc1ccc(F)cc1)C(=O)COc1ccc2ccccc2c1,24.7% (active)
21,CC(=O)c1cccc(NC(=S)N2CCN(S(C)(=O)=O)CC2)c1,-7.9%
22,CCc1ccc(CN(C)C(C)C(=O)Nc2ccc(S(=O)(=O)N3CCCC3)cc2)cc1 (stereo unspecified),88.9% (active)

row,Compound,inhibition
1,CN1CCN(C2Cc3ccc(Cl)cc3Sc3ccc(F)cc32)CC1 (stereo unspecified),60% (active)
2,CCN1C(=O)C(C(=O)NC(C)c2ccccc2)C2CC1(C)Oc1ccccc12 (stereo unspecified),-3.28%
3,O=C(NCc1ccco1)/C(=C\c1cccc([N+](=O)[O-])c1)NC(=O)c1ccco1,-2.79%
4,C[C@H]([C@@H](O)[C@@H](O)[C@@H](C)C(C)(C)C)[C@H]1CC[C@H]2C3CC[C@H]4C[C@H](OS(=O)(=O)O)[C@@H](OS(=O)(=O)O)C[C@]4(C)[C@H]3CC[C@]12C (stereo partly specified),-9.61%
5,Cc1ccc(OCCCCN2CCCCC2)c(Br)c1,22.6%
6,Nc1cc(C(F)(F)F)ccc1N1CCOCC1,3.72%
7,Cc1ccc(N(Cc2cc(=O)[nH]c3ccccc23)C(=O)CCl)cc1,41.3% (active)
8,O=C1C=C(c2ccccc2)CCC1,6.35%
9,CCOC(=O)N1CCN(Cc2nc3cc(NC(C)=O)ccc3n2C)CC1,-2.65%
10,CC1CCCN(CCOCCOc2ccccc2-c2ccccc2)C1 (stereo unspecified),5.61%
11,CC(OC(=O)c1ccc(NC(=O)CC#N)cc1)C(=O)Nc1ccc(S(=O)(=O)N2CCCC2)cc1 (stereo unspecified),32.6%
12,Cc1onc(C(=O)NN)c1C(=O)N1CCN(C(c2ccccc2)c2ccccc2)CC1,4.44%
13,NC(=O)c1ccc(NC(=O)COC(=O)C(Cc2ccccc2)NC(=O)c2ccccc2)cc1 (stereo unspecified),0.83%
14,CCCCC(=O)N(C)c1c(CC)nc2c(OCc3ccc(Cl)cc3Cl)cccn12,23.1%
15,CCOC(=O)C1=CCC2C(=O)N(Cc3ccccc3)C(=O)C12 (stereo unspecified),-8.51%
16,CCOC(=O)C1=CC[C@@H](c2ccncc2)N(S(=O)(=O)c2ccc(C)cc2)C1,24.6%
17,CC(=O)Nc1cccc(-c2ccnc3c2CC(C)(C(=O)NCc2ccco2)O3)c1 (stereo unspecified),-8.07%
18,C/C=C/c1ccc(OCCCCN2CCC(C)CC2)c(OC)c1,10.4%
19,Cc1ccc(C)c(N2CCN(C(=O)CCCCCn3c(=S)[nH]c4ccc(N5CCOCC5)cc4c3=O)CC2)c1,39.5% (active)
20,Cc1ccccc1NC(=O)Cc1nc(COC(=O)CNC(=O)c2ccc(Cl)cc2Cl)cs1,-13%
21,COc1ccc(C(C)(O)c2nc(-c3cc(F)cc(F)c3)cs2)cc1 (stereo unspecified),-4.19%
22,CCc1nc2ccc(C(=O)N3CCN(S(=O)(=O)CC)CC3)cn2c1N(C=O)CCC(C)C,-13.9%

row,Compound,inhibition
1,CCOc1ccc(CCN2C(=S)N([C@@H](CC(C)C)CN3CCC[C@@H]3CN3C(=S)NC[C@@H]3Cc3ccc(O)cc3)C[C@@H]2Cc2ccc(O)cc2)cc1,-5.61%
2,CCN(CC(=O)N1CCCC1)S(=O)(=O)c1ccc(F)cc1,-13%
3,Cc1ccccc1NC(=S)NC(=O)Cc1ccc(Cl)cc1,14.3%
4,Cc1cc2c(cc1C)N(C(=O)CN1C(=O)c3ccccc3C1=O)C(C)(C)c1ssc(=S)c1-2,9.39%
5,COc1ccc(OCCNS(=O)(=O)Cc2ccccc2)cc1,-0.06%
6,CC(C)C1C(=O)N(Cc2cn(CCC3OCCO3)nn2)CCS(=O)(=O)N1Cc1ccc(-c2ccccc2C(F)(F)F)cc1 (stereo unspecified),-16.4%
7,COC(CCN(C)C)(c1ccccc1)c1ccccc1,60.4% (active)
8,O=C(c1cccs1)N1CCC(c2nc3ccccc3s2)CC1,-0.25%
9,O=C(Cn1cc(C(F)(F)F)ccc1=O)Nc1ccc2c(c1)OCCO2,-0.29%
10,CC1CN(C(=O)c2ccc3c(c2)OCO3)OC(c2ccccc2)O1 (stereo unspecified),1.63%
11,Cc1nc2c(OCC(=O)C(C)(C)C)cccn2c1N(C)Cc1cccs1,-8.77%
12,COc1cccc(CN(C)C(=O)CC[C@H]2O[C@@H](n3cnc4c(NC(=O)c5ccccc5)ncnc43)[C@H](O)[C@@H]2O)c1,-19.1%
13,O=C(NN1C(=O)C2C3C=CC(O3)C2C1=O)c1ccccc1 (stereo unspecified),-6.53%
14,Cc1ccccc1NC(=O)COc1cccc2c1CCNC2=O,-7.58%
15,C=C(C)c1cccc(C(C)(C)NC(=O)NCCN(CC)CC)c1,82.6% (active)
16,Cc1ccccc1C(OCC(O)CN1CCCCC1CCO)c1ccccc1 (stereo unspecified),28.9% (active)
17,COc1cccc(CNC(C)C(=O)Nc2ccc(S(=O)(=O)N3CCCC3)cc2)c1 (stereo unspecified),39.5% (active)
18,COC(=O)c1ccccc1Sc1c(/C=N/OCc2ccc(Cl)cc2)c(C(F)(F)F)nn1C,6.15%
19,Cc1nc2c(OCc3ccc(Cl)cc3Cl)cccn2c1N(C)CC1CC1,43.8% (active)
20,CCOc1ccc(CN(Cc2ccco2)C(c2cccs2)c2nnnn2C(C)(C)C)cc1 (stereo unspecified),18.8%
21,CCCC(CNC(=O)COC(=O)C1=NNC(=O)CC1)c1ccc(Cl)cc1Cl (stereo unspecified),-6.04%
22,COc1cc(C=C(OC(C)=O)c2ccc3c(c2)OCO3)cc(OC)c1OC,17.2%

row,Compound,inhibition
1,COc1ccc(C(C)(O)c2nc(-c3ccc(C)c(C)c3)cs2)cc1 (stereo unspecified),6.49%
2,COc1ccc(C2CC(c3cccs3)=NN2C(=O)CSc2nncs2)cc1OC (stereo unspecified),-3.74%
3,Cn1ccnc1SCC(=O)Nc1ccc2c(c1)OCCO2,-13.9%
4,O=C(c1ccc(OC2CCN(C/C=C/c3ccc(F)cc3)CC2)cc1)N1CCCCC1,29.3%
5,CC(C)(O)C#Cc1ccc(CNC[C@H]2O[C@@H](n3cnc4c(=O)[nH]c(N)nc43)[C@H](O)[C@@H]2O)s1,3.48%
6,O=C(COC(=O)c1cc(S(=O)(=O)N2CCOCC2)ccc1F)NC1CC1,-2.77%
7,O=C(NC1CC1)C1=C[C@H](c2coc3ccccc3c2=O)C[C@H](OCCCCO)O1,-2.15%
8,COc1cc2ccccc2cc1C(=O)Nc1ccc(S(=O)(=O)Nc2cc(C)on2)cc1,103% (active)
9,FC(F)(F)Oc1ccc(-c2cn3cccnc3n2)cc1,12.5%
10,O=C(CCCOc1ccc(Cl)cc1Cl)NNC(=O)C1CCC1,-17.9%
11,COc1ccccc1OCCCCCCN1CCN(C)CC1,-0.37%
12,C[N+]1(CC(O)COc2ccccc2)CCN(C(=O)c2ccc([N+](=O)[O-])cc2)CC1 (stereo unspecified),-2.65%
13,CCOc1ccc2[nH]c(=O)c(CN(CCCO)S(=O)(=O)c3ccc(F)cc3)cc2c1,-1.99%
14,Cc1c(CN2CCCC(C(=O)c3cccc(Cl)c3)C2)c(=O)n(-c2ccccc2)n1C (stereo unspecified),27.6% (active)
15,C/C(=N\NC(=O)NC1CCCCC1)c1ccc(OC(F)F)cc1OC(F)F,3.51%
16,COc1ccc(CC(=O)Nc2ccccc2NC(=O)c2ccco2)cc1OC,-6.85%
17,Cc1cccc(N2CCN(Cc3c(C)n(C)n(-c4ccccc4)c3=O)CC2)c1C,12.1%
18,O=C(c1ccccc1)C(O)(CN1CCCCC1)c1ccccc1 (stereo unspecified),1.74%
19,O=C(c1ccc(N2CCCC2=O)cc1)N1CCN(c2ccc(C(F)(F)F)cc2[N+](=O)[O-])CC1,53.8% (active)
20,Cc1cccc(C)c1-n1nnnc1C(CCc1ccccc1)N1CCN(C/C=C/c2ccccc2)CC1 (stereo unspecified),-27.1%
